Test [1] deals with Serine/threonine-protein kinase MRCK alpha (Homo sapiens) (UniProt Q5VT25). The conditions noted are these: at 0.1 µM.
Test [2] shares this target. The note with it: at 1 µM.
For test [3], the target named is Serine/threonine-protein kinase MRCK beta (Homo sapiens) (UniProt Q9Y5S2). The note with it: at 0.1 µM.
The target is the same in test [4]. The note with it: at 1 µM.
Test [5] deals with Ribosomal protein S6 kinase alpha-5 (Homo sapiens) (UniProt O75582). The note with it: at 0.1 µM.
Test [6] shares this target. The conditions noted are these: at 1 µM.
Test [7] addresses Ribosomal protein S6 kinase alpha-4 (Homo sapiens) (UniProt O75676). The note with it: at 0.1 µM.
For test [8] the target is unchanged. The note with it: at 1 µM.
For test [9], the target named is Ribosomal protein S6 kinase beta-1 (Homo sapiens) (UniProt P23443). The note with it: at 0.1 µM.
Sequence of Ribosomal protein S6 kinase beta-1 (Homo sapiens) (P23443 whole entry, looked up): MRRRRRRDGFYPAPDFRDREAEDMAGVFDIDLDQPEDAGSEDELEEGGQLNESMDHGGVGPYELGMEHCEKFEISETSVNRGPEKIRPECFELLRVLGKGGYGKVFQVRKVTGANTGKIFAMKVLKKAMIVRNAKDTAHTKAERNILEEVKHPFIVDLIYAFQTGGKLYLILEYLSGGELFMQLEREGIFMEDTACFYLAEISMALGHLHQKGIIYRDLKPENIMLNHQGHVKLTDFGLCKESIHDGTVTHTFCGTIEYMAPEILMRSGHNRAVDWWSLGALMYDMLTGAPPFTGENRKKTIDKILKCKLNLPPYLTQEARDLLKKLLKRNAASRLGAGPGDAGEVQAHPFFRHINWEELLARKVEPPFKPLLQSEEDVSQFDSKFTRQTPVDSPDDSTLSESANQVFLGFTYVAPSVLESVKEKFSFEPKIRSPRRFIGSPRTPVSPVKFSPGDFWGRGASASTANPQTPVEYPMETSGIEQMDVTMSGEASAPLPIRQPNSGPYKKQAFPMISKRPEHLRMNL
Test [10] has the same target. The conditions noted are these: at 1 µM.
The target of test [11] is T1, 3-phosphoinositide-dependent protein kinase 1 (Homo sapiens) (UniProt O15530).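 Further: values are mean inhibition of PDK1.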
T1 sequence (whole entry): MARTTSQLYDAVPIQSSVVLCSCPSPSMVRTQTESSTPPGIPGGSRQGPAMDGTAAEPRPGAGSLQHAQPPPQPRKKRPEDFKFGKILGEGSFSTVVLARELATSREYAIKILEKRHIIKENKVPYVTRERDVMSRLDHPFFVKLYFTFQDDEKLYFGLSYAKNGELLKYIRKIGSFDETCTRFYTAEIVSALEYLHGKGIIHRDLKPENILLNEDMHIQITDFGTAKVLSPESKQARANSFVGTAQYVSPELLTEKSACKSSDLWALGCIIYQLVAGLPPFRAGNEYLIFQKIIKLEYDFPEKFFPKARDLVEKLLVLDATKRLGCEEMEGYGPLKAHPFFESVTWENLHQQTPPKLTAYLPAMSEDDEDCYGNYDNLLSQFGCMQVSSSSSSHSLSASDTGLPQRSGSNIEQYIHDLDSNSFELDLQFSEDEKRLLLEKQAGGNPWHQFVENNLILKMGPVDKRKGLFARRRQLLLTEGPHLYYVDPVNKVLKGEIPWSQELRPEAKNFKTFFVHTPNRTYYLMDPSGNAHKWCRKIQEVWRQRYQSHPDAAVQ
The conditions noted are these: at 0.1 µM.

Test [12] concerns the target cAMP-dependent protein kinase catalytic subunit alpha (Homo sapiens) (UniProt P17612). The conditions noted are these: at 0.1 µM.
Test [13] shares this target. The conditions noted are these: at 1 µM.
Test [14] concerns the target Protein kinase C alpha type (Homo sapiens) (UniProt P17252). The note with it: at 0.1 µM.
Test [15] shares this target. The note with it: at 1 µM.
The target in test [16] is Protein kinase C beta type (Homo sapiens) (UniProt P05771). The note with it: at 0.1 µM.
Sequence of Protein kinase C beta type (Homo sapiens) (P05771 2-671 limits assumed): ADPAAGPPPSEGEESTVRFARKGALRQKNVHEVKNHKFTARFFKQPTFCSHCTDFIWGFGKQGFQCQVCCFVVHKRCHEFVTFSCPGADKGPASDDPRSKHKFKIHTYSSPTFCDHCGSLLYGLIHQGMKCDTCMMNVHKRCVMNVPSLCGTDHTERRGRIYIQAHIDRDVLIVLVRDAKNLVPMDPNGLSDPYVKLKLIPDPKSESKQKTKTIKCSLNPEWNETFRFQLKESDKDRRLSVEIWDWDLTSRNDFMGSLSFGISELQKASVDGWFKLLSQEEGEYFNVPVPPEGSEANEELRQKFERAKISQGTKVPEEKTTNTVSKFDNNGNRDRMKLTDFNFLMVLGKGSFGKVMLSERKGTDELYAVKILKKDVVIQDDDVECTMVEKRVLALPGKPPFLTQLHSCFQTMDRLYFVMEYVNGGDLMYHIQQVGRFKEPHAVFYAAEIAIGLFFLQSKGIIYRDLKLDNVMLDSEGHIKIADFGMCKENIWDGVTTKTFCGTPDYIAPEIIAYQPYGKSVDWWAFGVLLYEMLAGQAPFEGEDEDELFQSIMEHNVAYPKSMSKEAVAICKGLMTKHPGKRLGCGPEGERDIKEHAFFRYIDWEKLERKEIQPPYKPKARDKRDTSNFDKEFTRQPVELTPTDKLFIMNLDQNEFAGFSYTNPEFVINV
For test [17] the target is unchanged. The conditions noted are these: at 1 µM.
The target of test [18] is Protein kinase C eta type (Homo sapiens) (UniProt P24723). The conditions noted are these: at 0.1 µM.
Sequence of Protein kinase C eta type (Homo sapiens) (P24723 whole entry): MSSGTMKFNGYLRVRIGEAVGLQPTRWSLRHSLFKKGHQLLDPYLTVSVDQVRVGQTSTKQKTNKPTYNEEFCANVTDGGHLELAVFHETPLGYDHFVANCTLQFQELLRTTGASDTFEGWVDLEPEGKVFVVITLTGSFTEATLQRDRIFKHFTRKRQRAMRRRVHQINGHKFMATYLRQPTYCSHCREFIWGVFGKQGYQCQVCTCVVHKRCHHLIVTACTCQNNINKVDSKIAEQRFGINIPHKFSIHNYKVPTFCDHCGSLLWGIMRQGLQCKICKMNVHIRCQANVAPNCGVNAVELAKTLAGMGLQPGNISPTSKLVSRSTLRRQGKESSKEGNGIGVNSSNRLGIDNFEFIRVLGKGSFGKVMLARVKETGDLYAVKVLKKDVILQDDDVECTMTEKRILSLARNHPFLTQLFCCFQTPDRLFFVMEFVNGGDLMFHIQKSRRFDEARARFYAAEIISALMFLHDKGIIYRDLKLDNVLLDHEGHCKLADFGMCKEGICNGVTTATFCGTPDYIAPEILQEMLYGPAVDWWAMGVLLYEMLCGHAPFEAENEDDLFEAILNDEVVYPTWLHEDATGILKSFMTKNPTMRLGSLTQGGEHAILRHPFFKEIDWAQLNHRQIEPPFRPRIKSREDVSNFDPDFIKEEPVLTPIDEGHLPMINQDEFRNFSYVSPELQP
For test [19] the target is unchanged. The note with it: at 1 µM.
Test [20] deals with Protein kinase C gamma type (Homo sapiens) (UniProt P05129). The note with it: at 0.1 µM.

Structures are written as SMILES.

Sequence of Serine/threonine-protein kinase MRCK alpha (Homo sapiens) (Q5VT25 whole entry): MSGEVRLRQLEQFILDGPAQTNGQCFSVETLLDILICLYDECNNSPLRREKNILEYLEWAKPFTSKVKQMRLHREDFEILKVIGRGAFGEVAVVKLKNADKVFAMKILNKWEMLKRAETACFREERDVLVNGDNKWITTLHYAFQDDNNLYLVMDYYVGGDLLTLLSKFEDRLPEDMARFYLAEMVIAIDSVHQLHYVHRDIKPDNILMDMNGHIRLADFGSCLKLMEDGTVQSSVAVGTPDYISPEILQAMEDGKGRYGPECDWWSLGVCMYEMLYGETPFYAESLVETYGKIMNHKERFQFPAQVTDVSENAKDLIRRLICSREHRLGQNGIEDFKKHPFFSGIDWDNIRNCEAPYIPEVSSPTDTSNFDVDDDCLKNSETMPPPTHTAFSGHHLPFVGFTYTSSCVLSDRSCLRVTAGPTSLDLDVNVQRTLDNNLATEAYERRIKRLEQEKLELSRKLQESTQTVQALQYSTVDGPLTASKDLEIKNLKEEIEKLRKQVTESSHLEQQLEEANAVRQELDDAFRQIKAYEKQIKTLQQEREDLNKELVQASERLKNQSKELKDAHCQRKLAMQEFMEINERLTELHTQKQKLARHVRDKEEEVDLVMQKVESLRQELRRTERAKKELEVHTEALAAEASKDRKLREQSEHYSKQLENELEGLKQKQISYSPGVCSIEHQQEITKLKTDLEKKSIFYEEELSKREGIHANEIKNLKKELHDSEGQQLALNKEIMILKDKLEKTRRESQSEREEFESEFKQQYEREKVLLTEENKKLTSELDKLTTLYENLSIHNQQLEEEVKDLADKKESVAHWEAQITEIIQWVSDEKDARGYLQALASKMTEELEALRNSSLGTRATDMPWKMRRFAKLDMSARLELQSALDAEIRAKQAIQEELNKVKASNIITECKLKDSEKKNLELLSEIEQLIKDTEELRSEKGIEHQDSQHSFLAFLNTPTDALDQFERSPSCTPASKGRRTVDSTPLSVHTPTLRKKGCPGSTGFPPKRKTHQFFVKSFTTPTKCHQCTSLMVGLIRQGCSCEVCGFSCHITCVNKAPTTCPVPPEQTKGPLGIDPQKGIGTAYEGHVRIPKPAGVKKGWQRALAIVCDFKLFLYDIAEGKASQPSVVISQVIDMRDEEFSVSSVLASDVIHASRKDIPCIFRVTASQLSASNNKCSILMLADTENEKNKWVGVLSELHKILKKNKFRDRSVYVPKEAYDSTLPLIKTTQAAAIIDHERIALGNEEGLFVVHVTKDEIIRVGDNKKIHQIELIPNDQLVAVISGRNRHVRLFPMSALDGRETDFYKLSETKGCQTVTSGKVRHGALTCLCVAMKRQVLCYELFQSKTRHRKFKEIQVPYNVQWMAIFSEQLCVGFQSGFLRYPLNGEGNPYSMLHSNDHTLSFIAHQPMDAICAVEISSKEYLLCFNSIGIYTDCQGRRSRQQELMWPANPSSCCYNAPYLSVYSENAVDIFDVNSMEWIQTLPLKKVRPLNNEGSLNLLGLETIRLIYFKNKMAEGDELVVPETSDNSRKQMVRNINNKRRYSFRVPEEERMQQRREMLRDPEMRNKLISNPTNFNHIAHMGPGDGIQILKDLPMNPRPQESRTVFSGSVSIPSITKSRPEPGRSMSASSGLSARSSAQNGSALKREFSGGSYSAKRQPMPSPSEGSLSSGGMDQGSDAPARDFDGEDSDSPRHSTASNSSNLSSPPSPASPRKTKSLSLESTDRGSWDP
Sequence of Ribosomal protein S6 kinase alpha-4 (Homo sapiens) (O75676 whole entry, looked up): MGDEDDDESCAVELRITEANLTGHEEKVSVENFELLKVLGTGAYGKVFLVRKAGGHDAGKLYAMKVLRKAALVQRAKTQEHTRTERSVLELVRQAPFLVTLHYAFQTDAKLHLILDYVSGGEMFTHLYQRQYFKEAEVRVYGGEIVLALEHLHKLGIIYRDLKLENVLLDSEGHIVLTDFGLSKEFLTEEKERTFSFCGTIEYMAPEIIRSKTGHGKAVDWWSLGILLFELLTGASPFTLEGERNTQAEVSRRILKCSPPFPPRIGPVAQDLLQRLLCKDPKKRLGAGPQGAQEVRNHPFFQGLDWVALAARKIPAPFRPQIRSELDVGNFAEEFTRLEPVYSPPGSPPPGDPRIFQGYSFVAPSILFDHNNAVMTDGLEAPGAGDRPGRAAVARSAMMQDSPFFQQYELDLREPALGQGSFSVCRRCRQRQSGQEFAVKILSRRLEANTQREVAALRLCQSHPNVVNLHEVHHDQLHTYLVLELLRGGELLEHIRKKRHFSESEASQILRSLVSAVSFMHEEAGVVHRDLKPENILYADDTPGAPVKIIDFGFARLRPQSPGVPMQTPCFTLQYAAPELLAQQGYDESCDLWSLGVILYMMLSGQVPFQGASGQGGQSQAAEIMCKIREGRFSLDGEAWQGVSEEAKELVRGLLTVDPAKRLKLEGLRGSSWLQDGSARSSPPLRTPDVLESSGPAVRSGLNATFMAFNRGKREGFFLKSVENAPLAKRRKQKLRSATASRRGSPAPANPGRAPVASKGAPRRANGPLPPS

Turning to `Cc1cc(-c2ccccn2)cc(C)c1/C=C/c1cncc(-c2nn[nH]n2)c1`, the inhibition in [1] amounted to 2.46%; in test [2], 1.25%; in test [3], 0.75%; in [4], 0.41%; in test [5], 3.34%; in test [6], 2.91%. Besides, the inhibition was 0.46% in [7]; 1.78% in test [8]; 0.44% in [9]; 1.44% in [10]; -0.5% in test [11]; 1.63% in test [12]. For the same compound, the inhibition was 1.8% in [13]; 0.99% in test [14]; 3.52% in test [15]; 0.54% in test [16]; 0.37% in test [17]; 2.25% in [18]. In addition, the inhibition came out at 5.16% in [19] and 1.57% in test [20].

With `O=C1Nc2ccc(-c3cccnc3)cc2C1=Cc1cc(Br)c(O)c(Br)c1`, the inhibition in [1] was 0.24%; in test [2], -0.62%; in test [3], 0.92%; in test [4], 1.01%; in test [5] it was 3.3%; in test [6] it was 3.39%. Besides, the inhibition in [7] worked out at 0.89%; in test [8] it was 2.67%; in test [9] it was 2.32%; in test [10], 2.15%; in [11], 3.18%; in [12], 1.62%. For the same compound, the inhibition in test [13] was 1.19%; in [14] it was 1.72%; in test [15] it was 2.45%; in test [16], 0.24%; in test [17] it was -1.03%; in [18], 3.09%. Moreover, the values for the inhibition in [19] and in test [20] were 0.7% and 4.09%, respectively.

For `COc1ccc(-c2nn3ncccc3c2-c2ccnc(Nc3cccc(C(F)(F)F)c3)n2)cc1`, the inhibition in test [1] is -3.04%; in [2] it was 1.22%; in test [3], 0.66%; in test [4], -0.13%; in [5], 1.92%; in [6], -0.09%. Besides, the inhibition is 2.61% in test [7]; 1.73% in [8]; 1.77% in test [9]; 0.85% in [10]; -0.15% in test [11]; 2.04% in test [12]. Further, the inhibition in test [13] turned out to be 2.61%; in [14] it was 0.27%; in [15], 1.31%; in test [16], 1.46%; in [17], 2.39%; in test [18] it was 0.87%. Besides, the values for the inhibition in test [19] and in [20] were 0.72% and 2.97%, respectively.

Turning to `CN(C)C(=O)O[C@H]1CN[C@H](C#Cc2cc3ncnc(Nc4ccc(OCc5cccc(F)c5)c(Cl)c4)c3s2)C1`, the inhibition in test [1] was -0.3%; in test [2], -0.73%; in test [3], 0.58%; in test [4], 2.77%; in test [5] it was 2.4%; in [6] it was 4.95%. Besides, the inhibition in test [7] was 0.06%; in [8] it was 4.03%; in [9] it was 0.89%; in test [10] it was 2.08%; in test [11] it was 1.92%; in test [12], 2.32%. Also, the inhibition in test [13] is 4.73%; in test [14], 0.57%; in test [15], -0.37%; in [16] it was -1.06%; in [17] it was 0.39%; in [18], 1.05%. In addition, the inhibition in test [19] stood at 1.68%; in test [20], 3.2%.

As to `CC(C)c1ccc(Nc2nccc(-c3cnn4ncccc34)n2)cc1`, the inhibition in test [1] is -1.68%; in [2], -0.92%; in test [3], -1.18%; in [4], -0.74%; in test [5] it was 0.84%; in test [6], 1.36%. In addition, the inhibition was determined as 1.31% in test [7]; 2.98% in test [8]; 0.78% in test [9]; 1.58% in test [10]; 2.46% in test [11]; 1.64% in [12]. The inhibition was 1.72% in test [13]; 0.38% in [14]; 6.9% in test [15]; 0.55% in [16]; 1.57% in test [17]; 1.03% in [18]. In addition, the inhibition in [19] is 3.89%; in test [20], 1.93%.

For the compound `CN(C)CCCn1c(-c2nonc2N)nc2cnccc21`, the inhibition in [1] came to 1.89%; in [2] it was 16.4%; in test [3], 4.34%; in test [4], 22.6%; in test [5] it was 8.29%; in test [6], 28.7%. Also, the inhibition is 3.18% in [7]; 13.9% in [8]; 2.39% in test [9]; 13.2% in test [10]; 1.51% in test [11]; 2.1% in test [12]. The inhibition was found to be 3.18% in test [13]; 0.8% in [14]; 3.62% in test [15]; 1.86% in test [16]; 14.5% in test [17]; 6.38% in test [18]. Also, the figures for the inhibition in test [19] and in [20] were 10% and 4.42%, respectively.

Regarding `O=C(Nc1ccc(Oc2ccc3[nH]c(NC(=O)c4ccco4)nc3c2)cc1)Nc1cc(C(F)(F)F)ccc1F`, the inhibition was -0.11% in [1]; -0.59% in [2]; 1.48% in test [3]; 2.67% in test [4]; -0.96% in test [5]; 1.79% in [6]. Further, the inhibition is 1.72% in test [7]; 5.67% in [8]; 14.2% in [9]; 58.4% in [10]; 2.37% in [11]; -0.33% in [12]. Besides, the inhibition in test [13] is 0.09%; in [14], -3.29%; in test [15], -2.22%; in test [16], -0.09%; in [17], -1.32%; in [18], 1.15%. The inhibition is -0.71% in test [19] and 2.16% in test [20].

The term inhibition denotes the drop in the measured response relative to a control, in per cent.
